Laboratory results: PubChem BioAssay AID624100 (ICCB-Longwood Screening Facility, Harvard Medical School, 2012)
The other results are listed elsewhere or left out. Unmarked numbers belong to inactive results. Activity calls are given as the source filed them.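 Rule for the calls: active = average inhibition over replicates above about 50%, so the earlier screening hit is confirmed (limit read from the data); inactive = the rest, counted as false positives.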

Target: Ubiquitin carboxyl-terminal hydrolase isozyme L5 (Homo sapiens) (UniProt Q9Y5K5)
Sequence (Q9Y5K5 whole entry, looked up): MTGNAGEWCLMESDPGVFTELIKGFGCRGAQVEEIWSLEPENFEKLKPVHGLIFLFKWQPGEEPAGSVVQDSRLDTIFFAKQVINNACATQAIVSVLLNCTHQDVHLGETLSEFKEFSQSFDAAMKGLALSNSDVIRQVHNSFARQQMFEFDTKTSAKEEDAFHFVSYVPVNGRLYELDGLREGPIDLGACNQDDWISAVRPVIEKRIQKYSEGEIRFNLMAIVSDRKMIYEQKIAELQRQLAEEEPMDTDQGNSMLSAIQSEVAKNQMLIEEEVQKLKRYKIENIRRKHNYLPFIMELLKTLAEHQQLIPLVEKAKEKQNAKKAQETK
Assay: proteasome-bound UCH37 Ub-AMC cleavage inhibition – biochemical, Ub-AMC cleavage rate, fluorescence, confirmation (AID 624100);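 note: based on cleavage rate fitted by regression over a 30 min kinetic read; 0% = proteasome plus Ub-AMC and 100% = Ub-AMC without proteasome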
Settings: at 20 µM, hits give high values

## COc1ccc(N2C(=O)/C(=C/c3ccco3)C(=O)NC2=S)cc1
  inhibition: 68.9% (active)

## CCCCCCCCCCCCn1ccc(=N)cc1
  inhibition: 40.2%
